# According to article PMC7862700, “An all-to-all approach to the identification of sequence-specific readers for epigenetic DNA modifications on cytosine”:
# Columns and labels:
# Test in all cases: DAPPL (digital affinity profiling via proximity ligation, sequencing); 10 mM Tris-HCl pH 7.5, 50 mM NaCl, 1 mM DTT, 4% glycerol, room temperature, 30 min; GST-TFs on glutathione beads, 16-mer random dsDNA library, 0.1% formaldehyde crosslink after washing; high values mean tight binding
# FLI1 = biological target: T1, FLI1 (Homo sapiens, UniProt Q01543 1-452); details: protein: recombinant; tags: N-terminal GST; dsDNA, one strand shown
# T1 sequence: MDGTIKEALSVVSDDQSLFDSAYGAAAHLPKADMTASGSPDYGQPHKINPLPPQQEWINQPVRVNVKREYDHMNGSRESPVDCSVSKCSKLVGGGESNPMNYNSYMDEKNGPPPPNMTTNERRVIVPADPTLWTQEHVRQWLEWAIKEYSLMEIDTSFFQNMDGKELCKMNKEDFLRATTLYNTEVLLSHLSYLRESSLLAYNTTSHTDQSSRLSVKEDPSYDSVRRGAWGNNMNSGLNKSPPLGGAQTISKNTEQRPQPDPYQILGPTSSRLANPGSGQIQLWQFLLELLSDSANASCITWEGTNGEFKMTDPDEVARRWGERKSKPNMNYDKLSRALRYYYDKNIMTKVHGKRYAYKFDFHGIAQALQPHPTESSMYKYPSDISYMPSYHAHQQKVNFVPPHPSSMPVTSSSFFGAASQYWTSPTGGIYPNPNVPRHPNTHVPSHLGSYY
# Outline: (§1)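 Binding signal is defined as a hexamer's read frequency for one factor over its frequency for the tag-only sample. To obtain reads, GST-fused human transcription factors were expressed in yeast, captured on glutathione beads, barcoded with DNA and pooled with that sample. Pools met 200 nmole of a 16-mer random double-stranded DNA library in Tris/NaCl/DTT/glycerol buffer for 30 min at room temperature before washing, 0.1% formaldehyde crosslinking, proximity ligation (BsaI/T4 ligase, 1 h, 37 °C), PCR and Illumina NextSeq500 sequencing.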
# ELK1 = biological target: T2, ELK1 (Homo sapiens, UniProt P19419 1-428); details: protein: recombinant; tags: N-terminal GST; dsDNA, one strand shown
# T2 sequence: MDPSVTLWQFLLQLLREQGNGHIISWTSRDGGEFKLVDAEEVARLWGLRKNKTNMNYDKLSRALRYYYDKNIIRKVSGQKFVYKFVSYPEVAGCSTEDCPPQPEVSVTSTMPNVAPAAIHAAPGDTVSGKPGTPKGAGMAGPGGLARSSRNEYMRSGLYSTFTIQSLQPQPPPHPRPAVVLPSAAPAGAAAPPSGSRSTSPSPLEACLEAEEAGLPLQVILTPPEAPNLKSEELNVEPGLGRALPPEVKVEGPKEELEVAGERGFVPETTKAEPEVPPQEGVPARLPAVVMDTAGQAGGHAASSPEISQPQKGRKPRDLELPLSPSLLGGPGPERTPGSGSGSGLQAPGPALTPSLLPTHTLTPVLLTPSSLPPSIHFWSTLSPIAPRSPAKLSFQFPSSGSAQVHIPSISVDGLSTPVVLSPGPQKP
# Outline: as §1
# GABPA = biological target: T3, GABPA (Homo sapiens, UniProt Q06546 1-454); details: protein: recombinant; tags: N-terminal GST; dsDNA, one strand shown
# T3 sequence: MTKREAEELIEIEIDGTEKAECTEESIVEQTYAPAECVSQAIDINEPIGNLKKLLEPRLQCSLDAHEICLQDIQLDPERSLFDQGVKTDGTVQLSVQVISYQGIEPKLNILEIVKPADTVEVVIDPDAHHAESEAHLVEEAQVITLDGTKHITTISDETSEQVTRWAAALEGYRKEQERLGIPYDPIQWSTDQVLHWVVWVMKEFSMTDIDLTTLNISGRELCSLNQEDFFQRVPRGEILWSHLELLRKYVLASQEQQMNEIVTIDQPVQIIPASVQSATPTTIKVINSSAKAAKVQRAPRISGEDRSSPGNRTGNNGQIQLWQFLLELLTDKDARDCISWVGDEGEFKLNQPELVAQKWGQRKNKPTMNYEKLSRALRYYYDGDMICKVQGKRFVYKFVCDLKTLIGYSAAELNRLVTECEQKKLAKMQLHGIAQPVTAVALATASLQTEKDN
# Outline: as §1
# ERG = biological target: T4, ERG (Homo sapiens, UniProt P11308 1-479); details: protein: recombinant; tags: N-terminal GST; dsDNA, one strand shown
# T4 sequence: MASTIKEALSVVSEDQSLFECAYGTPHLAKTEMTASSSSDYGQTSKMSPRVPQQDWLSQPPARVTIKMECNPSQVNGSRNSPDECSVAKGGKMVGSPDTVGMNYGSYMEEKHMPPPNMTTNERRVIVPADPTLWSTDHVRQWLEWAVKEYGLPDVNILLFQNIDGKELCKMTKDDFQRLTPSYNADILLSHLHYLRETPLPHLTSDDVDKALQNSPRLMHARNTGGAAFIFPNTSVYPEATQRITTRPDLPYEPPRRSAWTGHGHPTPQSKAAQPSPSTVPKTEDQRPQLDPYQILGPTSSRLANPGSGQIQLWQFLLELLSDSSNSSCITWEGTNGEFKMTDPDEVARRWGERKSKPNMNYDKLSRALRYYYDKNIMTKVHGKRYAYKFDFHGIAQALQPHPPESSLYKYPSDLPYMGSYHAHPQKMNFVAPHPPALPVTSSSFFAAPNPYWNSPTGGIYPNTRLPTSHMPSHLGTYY
# Outline: as §1
# ELF1 = ELF1 (Homo sapiens, UniProt P32519 1-619); details: protein: recombinant; tags: N-terminal GST; dsDNA, one strand shown
# Chain of ELF1 (P32519 whole entry): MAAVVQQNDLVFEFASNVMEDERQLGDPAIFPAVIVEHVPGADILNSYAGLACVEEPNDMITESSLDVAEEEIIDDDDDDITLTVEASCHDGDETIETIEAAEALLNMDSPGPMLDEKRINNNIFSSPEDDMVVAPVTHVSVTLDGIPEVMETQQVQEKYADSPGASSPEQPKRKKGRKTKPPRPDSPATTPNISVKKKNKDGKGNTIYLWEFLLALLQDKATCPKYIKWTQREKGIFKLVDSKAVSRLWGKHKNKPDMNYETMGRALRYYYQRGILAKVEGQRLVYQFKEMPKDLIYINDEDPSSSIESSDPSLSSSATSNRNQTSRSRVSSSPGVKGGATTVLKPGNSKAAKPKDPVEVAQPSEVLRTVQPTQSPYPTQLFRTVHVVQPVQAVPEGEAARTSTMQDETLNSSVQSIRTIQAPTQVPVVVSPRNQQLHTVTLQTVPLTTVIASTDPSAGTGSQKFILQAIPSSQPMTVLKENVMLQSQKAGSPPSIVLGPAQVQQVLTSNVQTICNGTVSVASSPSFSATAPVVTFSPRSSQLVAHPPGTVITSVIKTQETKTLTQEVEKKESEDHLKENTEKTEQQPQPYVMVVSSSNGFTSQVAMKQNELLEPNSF
# Outline: as §1
# EHF = biological target: T5, EHF (Homo sapiens, UniProt Q9NZC4 1-300); details: protein: recombinant; tags: N-terminal GST; dsDNA, one strand shown
# T5 sequence: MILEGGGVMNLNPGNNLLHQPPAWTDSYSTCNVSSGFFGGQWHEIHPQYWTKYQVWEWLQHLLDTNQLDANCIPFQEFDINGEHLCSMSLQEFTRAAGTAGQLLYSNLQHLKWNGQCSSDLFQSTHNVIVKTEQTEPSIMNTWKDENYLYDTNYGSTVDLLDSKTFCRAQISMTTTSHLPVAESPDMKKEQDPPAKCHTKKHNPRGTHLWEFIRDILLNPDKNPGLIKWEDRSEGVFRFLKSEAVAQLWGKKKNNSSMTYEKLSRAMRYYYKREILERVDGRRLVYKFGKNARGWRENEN
# Outline: as §1
# SPI1 = SPI1 (Homo sapiens, UniProt P17947 1-270); details: protein: recombinant; tags: N-terminal GST; dsDNA, one strand shown
# Outline: as §1
# SPIB = SPIB (Homo sapiens, UniProt Q01892 1-262); details: protein: recombinant; tags: N-terminal GST; dsDNA, one strand shown
# Chain of SPIB (Q01892 whole entry): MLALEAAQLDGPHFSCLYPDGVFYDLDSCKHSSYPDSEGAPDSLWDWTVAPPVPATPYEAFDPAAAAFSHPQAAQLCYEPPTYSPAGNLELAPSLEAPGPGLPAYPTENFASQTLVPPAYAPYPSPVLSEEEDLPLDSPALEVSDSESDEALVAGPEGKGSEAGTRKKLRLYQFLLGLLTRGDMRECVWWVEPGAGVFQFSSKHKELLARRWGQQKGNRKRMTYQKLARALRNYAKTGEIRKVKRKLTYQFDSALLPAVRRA
# Outline: as §1
# ELK3 = biological target: T6, ELK3 (Homo sapiens, UniProt P41970 1-407); details: protein: recombinant; tags: N-terminal GST; dsDNA, one strand shown
# T6 sequence: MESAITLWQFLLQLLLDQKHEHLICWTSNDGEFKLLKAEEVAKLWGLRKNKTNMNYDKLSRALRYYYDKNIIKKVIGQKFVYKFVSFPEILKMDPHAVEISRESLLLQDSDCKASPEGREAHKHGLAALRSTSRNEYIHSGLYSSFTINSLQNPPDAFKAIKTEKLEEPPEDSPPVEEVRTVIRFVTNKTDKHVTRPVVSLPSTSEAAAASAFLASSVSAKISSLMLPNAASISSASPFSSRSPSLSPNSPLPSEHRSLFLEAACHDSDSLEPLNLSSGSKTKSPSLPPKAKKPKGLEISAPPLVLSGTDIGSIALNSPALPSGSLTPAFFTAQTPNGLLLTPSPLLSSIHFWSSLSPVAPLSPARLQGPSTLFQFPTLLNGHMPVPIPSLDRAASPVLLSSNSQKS
# Outline: as §1
# FEV = biological target: T7, FEV (Homo sapiens, UniProt Q99581 1-238); details: protein: recombinant; tags: N-terminal GST; dsDNA, one strand shown
# T7 sequence: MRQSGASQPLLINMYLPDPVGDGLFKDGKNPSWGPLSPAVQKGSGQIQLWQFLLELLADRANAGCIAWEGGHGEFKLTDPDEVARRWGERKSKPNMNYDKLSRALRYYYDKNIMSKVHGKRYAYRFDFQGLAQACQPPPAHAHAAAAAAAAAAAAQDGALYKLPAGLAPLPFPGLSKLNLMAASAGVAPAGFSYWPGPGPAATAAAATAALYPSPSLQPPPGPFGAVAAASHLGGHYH
# Outline: as §1
# ETV5 = ETV5 (Homo sapiens, UniProt P41161 1-510); details: protein: recombinant; tags: N-terminal GST; dsDNA, one strand shown
# Chain of ETV5 (P41161 whole entry): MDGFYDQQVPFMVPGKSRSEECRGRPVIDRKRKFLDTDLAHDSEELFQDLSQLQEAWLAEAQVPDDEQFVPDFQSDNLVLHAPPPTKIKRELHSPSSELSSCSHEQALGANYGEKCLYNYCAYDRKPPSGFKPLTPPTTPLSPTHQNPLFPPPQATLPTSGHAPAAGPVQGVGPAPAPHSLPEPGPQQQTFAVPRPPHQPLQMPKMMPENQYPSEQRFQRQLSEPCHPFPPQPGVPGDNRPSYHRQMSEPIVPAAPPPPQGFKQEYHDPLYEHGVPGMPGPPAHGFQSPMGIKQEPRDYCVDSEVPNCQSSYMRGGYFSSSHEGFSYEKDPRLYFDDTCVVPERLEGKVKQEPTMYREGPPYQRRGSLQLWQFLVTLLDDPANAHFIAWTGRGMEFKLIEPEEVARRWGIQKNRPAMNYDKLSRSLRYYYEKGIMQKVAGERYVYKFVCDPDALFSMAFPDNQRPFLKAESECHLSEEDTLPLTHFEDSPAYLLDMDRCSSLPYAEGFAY
# Outline: as §1
# HSF1 = HSF1 (Homo sapiens, UniProt Q00613 1-529); details: protein: recombinant; tags: N-terminal GST; chain copies: 3; dsDNA, one strand shown
# Chain of HSF1 (Q00613 whole entry): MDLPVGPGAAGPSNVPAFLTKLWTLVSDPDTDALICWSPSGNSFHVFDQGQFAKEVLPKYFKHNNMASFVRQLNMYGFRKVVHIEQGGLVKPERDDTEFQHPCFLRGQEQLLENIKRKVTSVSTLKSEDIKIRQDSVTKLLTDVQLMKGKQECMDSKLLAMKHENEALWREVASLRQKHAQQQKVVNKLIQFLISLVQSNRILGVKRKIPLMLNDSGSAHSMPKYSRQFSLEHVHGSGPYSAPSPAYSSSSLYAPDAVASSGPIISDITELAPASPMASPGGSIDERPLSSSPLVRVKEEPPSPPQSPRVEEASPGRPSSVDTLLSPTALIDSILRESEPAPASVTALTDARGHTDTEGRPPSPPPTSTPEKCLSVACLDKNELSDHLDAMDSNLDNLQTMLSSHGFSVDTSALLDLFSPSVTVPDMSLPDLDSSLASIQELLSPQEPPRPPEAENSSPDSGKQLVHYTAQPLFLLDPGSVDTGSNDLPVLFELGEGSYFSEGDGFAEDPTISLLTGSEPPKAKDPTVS
# Outline: as §1
# SPIC = biological target: T8, SPIC (Homo sapiens, UniProt Q8N5J4 1-248); details: protein: recombinant; tags: N-terminal GST; dsDNA, one strand shown
# T8 sequence: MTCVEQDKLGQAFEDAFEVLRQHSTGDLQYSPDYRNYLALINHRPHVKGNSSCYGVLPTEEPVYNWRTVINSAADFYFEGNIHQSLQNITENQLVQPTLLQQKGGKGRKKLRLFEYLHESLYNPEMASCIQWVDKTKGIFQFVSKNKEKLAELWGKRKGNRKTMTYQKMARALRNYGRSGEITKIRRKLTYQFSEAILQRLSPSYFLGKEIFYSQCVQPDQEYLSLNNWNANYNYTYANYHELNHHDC
# Outline: as §1
# ELF4 = ELF4 (Homo sapiens, UniProt Q99607 1-663); details: protein: recombinant; tags: N-terminal GST; dsDNA, one strand shown
# Chain of ELF4 (Q99607 whole entry): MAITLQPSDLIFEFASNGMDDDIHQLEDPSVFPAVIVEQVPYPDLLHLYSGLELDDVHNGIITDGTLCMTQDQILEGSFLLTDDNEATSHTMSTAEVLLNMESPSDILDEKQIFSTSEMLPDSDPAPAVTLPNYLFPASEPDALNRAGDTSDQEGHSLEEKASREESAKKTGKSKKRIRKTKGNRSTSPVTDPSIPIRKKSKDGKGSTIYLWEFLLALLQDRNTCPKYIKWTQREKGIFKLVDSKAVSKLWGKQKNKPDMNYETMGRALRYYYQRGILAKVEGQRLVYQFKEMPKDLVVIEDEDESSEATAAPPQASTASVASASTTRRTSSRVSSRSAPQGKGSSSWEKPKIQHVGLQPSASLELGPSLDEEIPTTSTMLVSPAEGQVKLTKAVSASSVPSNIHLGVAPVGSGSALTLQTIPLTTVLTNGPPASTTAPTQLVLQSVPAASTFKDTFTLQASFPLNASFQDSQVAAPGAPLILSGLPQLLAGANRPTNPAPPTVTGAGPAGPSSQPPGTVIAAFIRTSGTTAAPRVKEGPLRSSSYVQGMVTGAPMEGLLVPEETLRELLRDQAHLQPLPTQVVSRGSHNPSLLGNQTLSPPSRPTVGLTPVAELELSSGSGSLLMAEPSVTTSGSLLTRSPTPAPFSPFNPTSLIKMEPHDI
# Outline: as §1
# ELK4 = biological target: T9, ELK4 (Homo sapiens, UniProt P28324-2 1-405); details: protein: recombinant; tags: N-terminal GST; dsDNA, one strand shown
# T9 sequence: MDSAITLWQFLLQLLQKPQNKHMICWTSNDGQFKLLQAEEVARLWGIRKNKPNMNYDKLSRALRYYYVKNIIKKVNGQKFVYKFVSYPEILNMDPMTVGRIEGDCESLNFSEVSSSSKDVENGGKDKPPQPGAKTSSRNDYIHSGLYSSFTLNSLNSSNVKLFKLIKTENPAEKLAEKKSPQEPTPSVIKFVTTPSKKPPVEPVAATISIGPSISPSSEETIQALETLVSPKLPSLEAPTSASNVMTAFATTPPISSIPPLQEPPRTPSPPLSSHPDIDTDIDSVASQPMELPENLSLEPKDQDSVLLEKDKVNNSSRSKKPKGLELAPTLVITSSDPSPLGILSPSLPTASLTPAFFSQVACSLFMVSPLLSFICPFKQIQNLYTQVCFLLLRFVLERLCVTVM
# Outline: as §1
# ETV2 = biological target: T10, ETV2 (Homo sapiens, UniProt O00321 1-342); details: protein: recombinant; tags: N-terminal GST; dsDNA, one strand shown
# T10 sequence: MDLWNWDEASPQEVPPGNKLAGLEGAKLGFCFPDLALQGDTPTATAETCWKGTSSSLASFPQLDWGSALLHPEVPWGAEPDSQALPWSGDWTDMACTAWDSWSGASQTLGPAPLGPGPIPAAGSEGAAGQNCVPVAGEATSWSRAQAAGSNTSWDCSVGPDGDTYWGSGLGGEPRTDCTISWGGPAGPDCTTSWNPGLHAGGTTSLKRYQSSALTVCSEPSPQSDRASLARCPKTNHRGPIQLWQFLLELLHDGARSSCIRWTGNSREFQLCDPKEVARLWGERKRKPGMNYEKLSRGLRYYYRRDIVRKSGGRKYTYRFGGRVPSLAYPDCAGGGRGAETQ
# Outline: as §1
# CRX = CRX (Homo sapiens, UniProt O43186 1-299); details: protein: recombinant; tags: N-terminal GST; dsDNA, one strand shown
# Chain of CRX (O43186 whole entry): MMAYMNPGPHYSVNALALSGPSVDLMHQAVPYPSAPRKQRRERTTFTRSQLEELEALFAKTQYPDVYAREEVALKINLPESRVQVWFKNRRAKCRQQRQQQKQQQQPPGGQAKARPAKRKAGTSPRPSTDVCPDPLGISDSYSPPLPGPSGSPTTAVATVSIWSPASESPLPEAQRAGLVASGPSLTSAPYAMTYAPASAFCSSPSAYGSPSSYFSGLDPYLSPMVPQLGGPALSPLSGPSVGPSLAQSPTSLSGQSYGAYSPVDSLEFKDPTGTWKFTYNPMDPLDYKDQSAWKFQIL
# Outline: as §1
# ETV1 = ETV1 (Homo sapiens, UniProt P50549 1-477); details: protein: recombinant; tags: N-terminal GST; dsDNA, one strand shown
# Chain of ETV1 (P50549 whole entry): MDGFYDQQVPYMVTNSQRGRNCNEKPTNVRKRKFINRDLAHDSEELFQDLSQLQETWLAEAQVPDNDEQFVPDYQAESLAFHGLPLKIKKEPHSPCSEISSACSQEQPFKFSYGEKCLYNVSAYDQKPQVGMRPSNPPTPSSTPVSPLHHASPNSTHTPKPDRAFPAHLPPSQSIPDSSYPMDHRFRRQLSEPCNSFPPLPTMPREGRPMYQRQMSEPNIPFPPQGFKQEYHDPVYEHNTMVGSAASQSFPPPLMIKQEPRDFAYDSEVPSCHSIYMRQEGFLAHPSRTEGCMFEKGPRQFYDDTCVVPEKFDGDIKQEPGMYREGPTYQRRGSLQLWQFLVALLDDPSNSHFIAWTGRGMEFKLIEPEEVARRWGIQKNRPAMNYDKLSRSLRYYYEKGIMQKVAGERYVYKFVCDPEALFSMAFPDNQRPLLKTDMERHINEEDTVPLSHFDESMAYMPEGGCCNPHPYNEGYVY
# Outline: as §1
sequence,measurement,setting,value
TTTCGC,binding signal,FLI1,"1.11 fold enrichment (6-mer frequency, TF over GST control)"
same,binding signal,ELK1,"1.12 fold enrichment (6-mer frequency, TF over GST control)"
same,binding signal,GABPA,"1.06 fold enrichment (6-mer frequency, TF over GST control)"
same,binding signal,ERG,"1.02 fold enrichment (6-mer frequency, TF over GST control)"
same,binding signal,ELF1,"1.13 fold enrichment (6-mer frequency, TF over GST control)"
same,binding signal,EHF,"1.2 fold enrichment (6-mer frequency, TF over GST control)"
same,binding signal,SPI1,"1.13 fold enrichment (6-mer frequency, TF over GST control)"
same,binding signal,SPIB,"1.2 fold enrichment (6-mer frequency, TF over GST control)"
same,binding signal,ELK3,"1.14 fold enrichment (6-mer frequency, TF over GST control)"
same,binding signal,FEV,"1.16 fold enrichment (6-mer frequency, TF over GST control)"
same,binding signal,ETV5,"1.08 fold enrichment (6-mer frequency, TF over GST control)"
same,binding signal,HSF1,"1.32 fold enrichment (6-mer frequency, TF over GST control)"
same,binding signal,SPIC,"1.2 fold enrichment (6-mer frequency, TF over GST control)"
same,binding signal,ELF4,"1.08 fold enrichment (6-mer frequency, TF over GST control)"
same,binding signal,ELK4,"1.24 fold enrichment (6-mer frequency, TF over GST control)"
same,binding signal,ETV2,"1.39 fold enrichment (6-mer frequency, TF over GST control)"
same,binding signal,CRX,"1.19 fold enrichment (6-mer frequency, TF over GST control)"
same,binding signal,ETV1,"1.09 fold enrichment (6-mer frequency, TF over GST control)"
